Results reported in PubChem BioAssay.
Activity calls are given as the source filed them.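 The calls were made as follows, unless noted: active = fluorescence slope higher than the sample average by over 3 SD (cut at about -0.22 in these data, passing the limit was not always enough); inactive = the rest.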

What was measured:
[1] = inhibitors of E-selectin induction by TNFa, primary screen, imaging, HUVEC, immunofluorescence, MLSMR starter and 10KST1 sets (AID 487;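 active = visually confirmed hit in the image check and inhibition above 20%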;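 as to inhibition: signal is fraction of cell area covered by stained E-selectin grains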;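 as to nuclei count: 100% = median nuclei count of all wells on the same plate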); details: HUVEC TNFalpha-induced E-selectin immunofluorescence imaging, at 2 µM; inhibition: stronger effect = higher value; nuclei count: measured here: cell number, toxicity
[2] = DUSP6 inhibitors restoring Erk phosphorylation by chemical complementation, primary imaging in DUSP6-transfected HeLa (AID 609;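 active = compounds giving at least 50% inhibition in the cell-based MKP-3 phosphatase rescue imaging test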;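 as to inhibition: phospho-Erk level distribution per well compared with pooled transfected vehicle control wells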); details: HeLa MKP-3 transfected, phospho-Erk imaging KS statistic, at 10 µM, cells stimulated with TPA for 15 min
[3] = molecular target: Dual specificity protein phosphatase 6 (Homo sapiens) (UniProt Q16828); assay: as above; details: HeLa MKP-3 transfected, phospho-Erk imaging KS statistic; at 10 µM; stronger effect = higher value; cells stimulated with TPA for 15 min
[4] = molecular target: Voltage-gated potassium channel subunit beta-2 (Rattus norvegicus) (UniProt P62483); assay: KvBeta enzyme negative modulators, primary screen, biochemical, NADPH fluorescence (AID 622); details: recombinant KvBeta, 4-cyanobenzaldehyde reduction, at 10 µM, stronger effect = higher value;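 also: slope of raw intensity against log time taken from 70 to 1610 s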
[5] = molecular target: Voltage-gated potassium channel subunit beta-2 (Rattus norvegicus) (UniProt P62483); assay: KvBeta positive modulators, primary screen, biochemical, NADPH fluorescence (AID 623;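 active = NADPH fluorescence slope more negative than the mean of all samples by about 3 SD, 99.7% confidence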;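 also: fluorescence intensity change per second fitted from 20 to 320 s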); details: Recombinant KvBeta, NADPH fluorescence decrease slope, 10 min; at 10 µM; stronger effect = lower value
[6] = molecular target: Muscarinic acetylcholine receptor M4 (Homo sapiens) (UniProt P08173); assay: compounds altering M4/GIRK thallium flux, either direction, primary screen, M4 allosteric agonist project, cell-based, HEK293 M4/GIRK, BTC-AM (AID 625;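 active = fluorescence slope after compound addition differing from the mean of all tested samples at 99.7% confidence, mostly higher but some lower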;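 also: thallium influx through GIRK channels coupled to M4 in HEK293 cells with BTC-AM dye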); details: at 10 µM, actives lie on both sides
[7] = inhibitors of larval lipid processing in zebrafish, primary screen, whole organism, PED6 fluorescence, gall bladder and intestine (AID 686;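 active = a full or partial loss of lipid-probe fluorescence in the fish gall bladder, intestine or both, judged by eye; inactive = no fluorescence loss, or compound toxic to the fish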;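 also: larvae 5 to 7 days old with five fish per well; signal comes from phospholipase A2 cleavage of quenched PED6 carried via bile; overnight exposure to compound and PED6 before scoring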); details: Zebrafish larvae PED6 lipid processing, fluorescence scoring; screened at 20 µM (by protocol)
[8] = inhibitors of Chlamydomonas gravitaxis, primary screen, whole organism, Chlamydomonas reinhardtii, WT vs cilia-less mutant, absorbance, 96-well (AID 463189;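 active = inhibition at or above 50% relative to wild type and mutant plate controls; inactive = inhibition below 50%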;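 also: 0% = wild type cc124 cells in DMSO and 100% = ciliumless bld1 mutant cells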); details: OD600 absorbance, 2 days, at 10 µM, stronger effect = higher value
[9] = inhibitors of Sendai virus-induced IRF3 signaling, primary screen, TLR/RLR signaling modifier project, cell-based, Sendai virus stimulus, luciferase, 10K MLSCN set (AID 602276;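 active = inhibition at or above 50% at 10 µM; inactive = inhibition below 50%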;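 also: firefly luciferase from ISG56 promoter only with Renilla not read in this screen; 0% = Sendai virus plus DMSO and 100% = medium plus DMSO without virus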); details: HEK293 RL24 IRF3 luciferase reporter, at 10 µM, stronger effect = higher value
[10] = inhibitors of poly I:C-induced TLR3 signaling, primary screen, cell-based, poly I:C stimulus, luciferase, 10K MLSCN set (AID 602277;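 active = inhibition of the reporter signal at or above 50%; inactive = inhibition below 50%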); details: HEK293-TLR3 RL24 IRF3 luciferase reporter, at 10 µM, stronger effect = higher value
[11] = molecular target: Alpha-2C adrenergic receptor (Homo sapiens) (UniProt P18825); assay: modulators of alpha2C/GIRK thallium flux, primary screen, cell-based, HEK293 alpha2C/GIRK1/2 (AID 624;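 active = fluorescence slope after compound addition differing from the mean of all screened samples at 99.7% confidence, in either direction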;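 also: slope of fluorescence ratio to pre-addition baseline per second over 15 to 24 s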); details: thallium flux BTC fluorescence, at 10 µM, actives lie on both sides
[12] = inhibitors of mutant huntingtin aggregation, primary screen, imaging, exon1htt(103Q)mCFP cells, high-content imaging (AID 483;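 active = visual image review flags a hit and inhibition of aggregation exceeds 20%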;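 also: compound exposure lasted 3 days before fixation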;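 as to nuclei count: percent of the per-plate median nuclei count of sample wells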); details: exon1htt(103Q)mCFP cell line, aggregate imaging, at 2 µM; inhibition of aggregation: stronger effect = higher value; nuclei count: measured here: cell count, toxicity
[13] = measured here: cell density z-score
[14] = measured here: nuclear c-Myc green intensity z-score
[15] = measured here: nuclear pErk red intensity z-score, stronger effect = higher value

Chain of Dual specificity protein phosphatase 6 (Homo sapiens) (Q16828 whole entry, looked up): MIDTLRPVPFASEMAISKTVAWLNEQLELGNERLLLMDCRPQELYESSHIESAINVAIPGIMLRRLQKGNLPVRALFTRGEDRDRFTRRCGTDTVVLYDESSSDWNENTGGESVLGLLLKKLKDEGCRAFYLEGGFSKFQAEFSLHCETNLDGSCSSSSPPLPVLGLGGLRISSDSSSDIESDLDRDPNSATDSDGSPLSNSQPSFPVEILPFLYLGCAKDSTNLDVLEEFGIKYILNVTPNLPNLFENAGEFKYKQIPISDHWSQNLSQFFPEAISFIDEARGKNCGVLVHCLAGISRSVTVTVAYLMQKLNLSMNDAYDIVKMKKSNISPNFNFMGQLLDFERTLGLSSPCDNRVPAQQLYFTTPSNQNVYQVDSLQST
Chain of Alpha-2C adrenergic receptor (Homo sapiens) (P18825 whole entry, looked up): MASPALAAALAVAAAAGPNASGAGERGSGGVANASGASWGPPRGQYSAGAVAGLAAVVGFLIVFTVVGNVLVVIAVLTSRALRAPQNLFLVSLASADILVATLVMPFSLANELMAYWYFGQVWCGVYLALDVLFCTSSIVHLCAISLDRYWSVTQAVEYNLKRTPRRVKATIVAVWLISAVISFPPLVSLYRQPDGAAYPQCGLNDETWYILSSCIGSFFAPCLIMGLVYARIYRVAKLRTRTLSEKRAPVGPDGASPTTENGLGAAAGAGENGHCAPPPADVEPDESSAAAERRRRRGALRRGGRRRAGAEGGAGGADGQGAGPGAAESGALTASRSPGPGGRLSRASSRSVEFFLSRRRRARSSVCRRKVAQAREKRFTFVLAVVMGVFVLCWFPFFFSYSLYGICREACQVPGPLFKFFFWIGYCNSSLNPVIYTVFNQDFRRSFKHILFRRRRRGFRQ
Chain of Muscarinic acetylcholine receptor M4 (Homo sapiens) (P08173 whole entry, looked up): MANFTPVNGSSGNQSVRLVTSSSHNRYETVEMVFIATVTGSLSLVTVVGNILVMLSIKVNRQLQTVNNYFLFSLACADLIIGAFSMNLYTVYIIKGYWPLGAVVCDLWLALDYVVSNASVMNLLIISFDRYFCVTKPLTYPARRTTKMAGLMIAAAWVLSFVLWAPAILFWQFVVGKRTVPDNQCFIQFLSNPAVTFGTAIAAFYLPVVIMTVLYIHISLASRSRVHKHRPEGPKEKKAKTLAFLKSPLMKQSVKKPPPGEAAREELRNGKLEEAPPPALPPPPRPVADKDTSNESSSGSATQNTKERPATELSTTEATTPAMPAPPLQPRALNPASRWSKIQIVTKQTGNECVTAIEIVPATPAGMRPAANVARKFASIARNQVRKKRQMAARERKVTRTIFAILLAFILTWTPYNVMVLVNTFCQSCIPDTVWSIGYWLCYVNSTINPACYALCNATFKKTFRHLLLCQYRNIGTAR
Chain of Voltage-gated potassium channel subunit beta-2 (Rattus norvegicus) (P62483 whole entry, looked up): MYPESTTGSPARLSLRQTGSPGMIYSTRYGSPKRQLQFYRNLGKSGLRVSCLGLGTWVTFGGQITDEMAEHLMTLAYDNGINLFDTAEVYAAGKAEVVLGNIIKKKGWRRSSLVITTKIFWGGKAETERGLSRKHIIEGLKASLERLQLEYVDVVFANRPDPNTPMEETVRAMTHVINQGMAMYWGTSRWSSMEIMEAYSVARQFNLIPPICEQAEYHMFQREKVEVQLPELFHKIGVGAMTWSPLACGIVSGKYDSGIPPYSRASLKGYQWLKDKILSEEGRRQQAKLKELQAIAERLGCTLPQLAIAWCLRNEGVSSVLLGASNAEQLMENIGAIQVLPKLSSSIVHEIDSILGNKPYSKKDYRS

COc1ccc(C(=O)N2CCCC(c3ccccc3)C2)cc1 (centres undefined)
167%: nuclei count [1]
0.742: z-score [2, 15]
-0.133: z-score [2, 13]
0.389: z-score [2, 14]
inactive: inhibition [1] -91.1% | inhibition [3] -7.79% | fluorescence slope [4] -0.406 | NADPH fluorescence slope [5] -4.3e-05 | fluorescence slope [6] 0.00466 | outcome [7] | inhibition [8] 8.1%

CCOC(=O)c1cc(CC)sc1NC(=O)C1CC1
0.203: z-score [2, 15]
inactive: inhibition [1] 5.7% | inhibition [3] 1.75% | fluorescence slope [4] -0.369 | NADPH fluorescence slope [5] -6.8e-05 | fluorescence slope [6] 0.0058 | outcome [7] | inhibition [8] -9.3%
151%: nuclei count [1]
-0.277: z-score [2, 14]
0.13: z-score [2, 13]

CCCCOc1ccccc1P(=O)(O)CP(=O)(c1ccccc1)c1ccccc1
inactive: inhibition [1] -205% | inhibition [3] -5.89% | fluorescence slope [4] -0.436 | NADPH fluorescence slope [5] -3e-05 | fluorescence slope [6] 0.00473 | outcome [7] | inhibition [8] 2.4%
192%: nuclei count [1]
-0.204: z-score [2, 13]
-0.49: z-score [2, 14]
0.473: z-score [2, 15]

COc1ccc(CN2CC(C(=O)NCc3ccccn3)CC2=O)cc1 (centres undefined)
inactive: fluorescence slope [4] -0.582 | NADPH fluorescence slope [5] -2.5e-07 | fluorescence slope [6] 0.00691 | inhibition [9] 14.9% | inhibition [10] 23.4%

Cc1cc(C)cc(-n2ccnc2SCC(=O)Nc2ccc3c(c2)OCCO3)c1
inactive: fluorescence slope [4] -0.57 | NADPH fluorescence slope [5] -3.9e-05 | fluorescence slope [6] 0.00517 | inhibition [9] 1.38% | inhibition [10] -4.03%

O=C(Nc1cc(Cl)ccc1Cl)c1noc2c1CCCC2
inactive: fluorescence slope [4] -0.601 | NADPH fluorescence slope [5] -9e-06 | slope [11] 0.00618 | inhibition [9] -3.4% | inhibition [10] 26.6%

CCOc1ccc2[nH]c(C)cc(=O)c2c1
inactive: fluorescence slope [4] -0.554 | NADPH fluorescence slope [5] 1.5e-05 | slope [11] 0.00617 | inhibition [9] -6.31% | inhibition [10] 16%

Cc1ccc2oc(=O)c3cnn(CC(=O)N4CCCc5ccccc54)c3c2c1
inactive: fluorescence slope [4] -0.49 | NADPH fluorescence slope [5] 1.1e-05 | slope [11] 0.00798 | inhibition [9] 29.3% | inhibition [10] 19.2%

Clc1ccc(-c2nnc3sc(-c4ccc(Br)o4)nn23)cc1
97.9%: nuclei count [12]
181%: nuclei count [1]
inactive: inhibition of aggregation [12] 10.6% | inhibition [1] -136% | fluorescence slope [4] -0.346 | NADPH fluorescence slope [5] 2.1e-05 | slope [11] 0.0087 | inhibition [9] 6.08% | inhibition [10] -13%

CCCNC(=O)C1CN(S(=O)(=O)c2ccccc2)CCN1S(=O)(=O)c1ccccc1 (centres undefined)
inactive: fluorescence slope [4] -0.512 | NADPH fluorescence slope [5] -3.4e-05 | slope [11] 0.00614 | inhibition [9] 9.56% | inhibition [10] 19%

Cn1c(=O)[nH]c2cc3ccccc3cc21
inactive: fluorescence slope [4] -0.527 | NADPH fluorescence slope [5] -6.1e-05 | fluorescence slope [6] 0.00589 | inhibition [9] 4.54% | inhibition [10] 5.31%

CN(C)CCOC(c1ccccc1)c1ccccc1 (tested in a mixture with another compound)
0.00544: z-score [2, 14]
131%: nuclei count [1]
inactive: inhibition [1] -105% | inhibition [3] 13.3% | fluorescence slope [4] -0.486 | NADPH fluorescence slope [5] -8.1e-06 | slope [11] 0.00507 | inhibition [9] 23.9% | inhibition [10] 33.9%
-0.839: z-score [2, 15]
0.752: z-score [2, 13]

COc1ccc(C(=O)NCC(=O)n2nc(C)cc2C)cc1OC
inactive: inhibition [1] -38.7% | inhibition [3] 3.66% | fluorescence slope [4] -0.415 | NADPH fluorescence slope [5] -1.8e-05 | fluorescence slope [6] 0.00491 | outcome [7] | inhibition [8] -5.61%
-1.73: z-score [2, 15]
-0.145: z-score [2, 13]
0.45: z-score [2, 14]
95.9%: nuclei count [1]

O=C(NC1CCCCCC1)C1c2ccccc2C(=O)N1Cc1cccnc1 (centres undefined)
inactive: fluorescence slope [4] -0.575 | NADPH fluorescence slope [5] 1.2e-05 | slope [11] 0.00527 | inhibition [9] 1.87% | inhibition [10] 17.1%

Cc1cccc(-n2ccnc2SCC(=O)Nc2cc(C)on2)c1
inactive: fluorescence slope [4] -0.513 | NADPH fluorescence slope [5] 3.9e-06 | fluorescence slope [6] 0.00505 | inhibition [9] -19% | inhibition [10] -43.2%

CCOC(=O)CNC(=O)C(Cc1ccccc1)NS(=O)(=O)c1ccc2c(c1)CCC(=O)N2 (centres undefined)
inactive: fluorescence slope [4] -0.438 | NADPH fluorescence slope [5] -0.000333 | fluorescence slope [6] 0.00524 | inhibition [9] 0.424% | inhibition [10] 15.6%

CN(C)CCOC(c1ccccc1)c1ccccc1
inactive: inhibition [1] -7% | inhibition [3] 5.42% | fluorescence slope [4] -0.465 | NADPH fluorescence slope [5] -4.4e-05 | slope [11] 0.00555 | inhibition [9] 11.6% | inhibition [10] 38.5%
-0.686: z-score [2, 13]
124%: nuclei count [1]
0.456: z-score [2, 14]
0.78: z-score [2, 15]

CCC(C)(NC(=O)c1ccc(=O)[nH]c1)C(=O)NC1CCCC1 (centres undefined)
inactive: fluorescence slope [4] -0.551 | NADPH fluorescence slope [5] -5e-05 | slope [11] 0.00548 | inhibition [9] 8% | inhibition [10] 24.2%

O=C(NCCC1=CCCCC1)C1CCN(S(=O)(=O)c2cccc3cccnc23)CC1
inactive: fluorescence slope [4] -0.494 | NADPH fluorescence slope [5] 2.4e-05 | slope [11] 0.00594 | inhibition [9] -7.21% | inhibition [10] -9.62%

O=C1[C@@H]2C(c3ccccc3Cl)=NO[C@@H]2C(=O)N1Cc1ccccc1
90.6%: nuclei count [12]
inactive: inhibition of aggregation [12] -2.9% | inhibition [1] -238% | fluorescence slope [4] -0.328 | NADPH fluorescence slope [5] -5.7e-05 | slope [11] 0.00529 | inhibition [9] 9.22% | inhibition [10] 12.2%
213%: nuclei count [1]

Cn1c(=O)oc2cc(S(=O)(=O)NCCC(=O)N3CCc4ccccc4C3)ccc21
inactive: fluorescence slope [4] -0.514 | NADPH fluorescence slope [5] -9.1e-05 | slope [11] 0.00621 | inhibition [9] 13.9% | inhibition [10] 18.7%
